Measured values from PubChem BioAssay AID624483 (NMMLSC, 2012).
Hit rate of the full screen: of about 360,000 compounds, about 11,000 (3.1%) were called active. Another 2% or so got no clear call; they are omitted. This is one part of a sample in which actives are shown more often than they occur. Unmarked numbers belong to inactive results. Rule as the data show it: active = fluorescence intensity above about 16000; inconclusive = no clear call, values can overlap the other calls; inactive = below that.

Experiment: counter-screen for toxin protease inhibitors: compound fluorescence, primary screen, artefact control for toxin protease inhibitor project, biochemical, multiplex microsphere, HTS (AID 624483)
Settings: compound autofluorescence counterscreen, microsphere flow cytometry; stronger effect = higher value
`CC12CN3CC(C)(CN(C1)C3c1cccs1)C2` (stereo not drawn) gave a fluorescence intensity of 8490. `CC(=O)c1ccc(N2CCN(S(=O)(=O)c3ccc4c(c3)CC(=O)N4C)CC2)cc1` showed a fluorescence intensity of 4560. With `CCOC(=O)N1CCN(C(=O)c2cnc3n(c2=O)CCS3)CC1` the fluorescence intensity was 2800. `CC1(C(=O)NS(=O)(=O)c2cccs2)CCN1C(=O)Cc1ccc(-c2ccccc2)cc1` (stereo not drawn) gave a fluorescence intensity of 3400. For `COc1ccc(C2C(C#N)=C(N)Oc3cc(N)ccc32)cc1OC` (stereo not drawn), the fluorescence intensity was 23300 (active). In the case of `O=C1CN(C(=O)COC(=O)/C=C/c2ccc(F)cc2)c2ccccc2N1`, the fluorescence intensity is reported as 2990. Work on `OC(c1ccccc1)C(CN1CCOCC1)c1ccccc1` (stereo not drawn) yielded a fluorescence intensity of 4580. Compound `NC(=O)c1ccc(N2CCOCC2)nc1` has a fluorescence intensity of 2600. For `Cc1ccc2c(=O)oc(N(C)C)nc2c1`, the fluorescence intensity was 2560. With `N/C(=N\OC(=O)CC1CCCCC1)c1ccccc1` the fluorescence intensity was 2550. In the case of `COCc1[nH]nc2c1C(C1C=CCCC1)C(C#N)=C(N)O2` (stereo not drawn), the fluorescence intensity is reported as 11600. For `O=C(O)c1ccc(N/N=C/c2cn(-c3ccccc3)nc2-c2cccs2)cc1`, the fluorescence intensity was 3970. With `CCOC(=O)C1(CCc2ccccc2)CCN(Cc2ccco2)CC1` the fluorescence intensity was 2080. Work on `CCOc1ccc(NC(=O)CN(C)C(=O)Cc2sc(C)nc2-c2ccc(F)cc2)cc1OCC` yielded a fluorescence intensity of 8360. For `CCCCNC(=O)C[C@@H]1C[C@@]2(C(=O)OCC)CCC=C2N(Cc2cccc3ccccc23)C1=O`, the fluorescence intensity was 5990. With `C=CCn1c(COc2cccc3cccnc23)nnc1SCC(=O)OC` the fluorescence intensity was 21200 (active). With `CCNc1nc(NC(C)C)nc(OCCOC(=O)c2ccccc2)n1` the fluorescence intensity was 22900 (active). For `CCCc1[nH]nc2c1C(c1ccc(OC(=O)c3ccco3)cc1)C(C#N)=C(N)O2` (stereo not drawn), the fluorescence intensity was 17200 (active). `C=C(C)CSc1nnc(-c2ccc(C)cc2)n1N` gave a fluorescence intensity of 9220. `Cc1cccc(CN2CCN(C3CN(Cc4ccccc4)S(=O)(=O)C3)CC2)c1` (stereo not drawn) showed a fluorescence intensity of 5880. Work on `COC(=O)[C@]12CCCCC=C1N(Cc1cccc3ccccc13)C(=O)[C@H](CC(=O)N1CCOCC1)C2` yielded a fluorescence intensity of 4200. Work on `Cc1ccc2[nH]c(=O)c(CN(CC3COCCO3)C(=O)Nc3ccccc3C)cc2c1` (stereo not drawn) yielded a fluorescence intensity of 3250. For `CCCCOc1ccc(Cl)cc1CSc1nncn1N`, the fluorescence intensity was 20700 (active). `Cc1cccc(/C(N)=N/OC(=O)c2ccccc2Cl)c1` gave a fluorescence intensity of 2520. Work on `COC1=CC(=O)OC(c2ccc(OC)cc2)C1` (stereo not drawn) yielded a fluorescence intensity of 3440. For `OC[C@@H]1CN(Cc2ccc(Cl)cc2)C[C@H](n2cnc3c(NCc4ccncc4)ncnc32)O1`, the fluorescence intensity was 3720. Work on `Cc1ccccc1Nc1nc(N)nc(CSc2ccccc2)n1` yielded a fluorescence intensity of 2510. Compound `Cc1ccc(OCCCC(=O)Nc2ccc(N3CCOCC3)cc2)cc1` has a fluorescence intensity of 2550. In the case of `C[C@H](NC(=O)OC(C)(C)C)c1nnc(SCC(=O)Nc2ccc(Br)cc2)o1`, the fluorescence intensity is reported as 16800 (active). For `O=c1cc(-c2ccccc2)nc(N2CCCCC2)[nH]1`, the fluorescence intensity was 6120. Compound `Cc1cc(CNCc2c(C(=O)N(C)Cc3ccccc3)nc3ccccn23)nn1C` has a fluorescence intensity of 2160. In the case of `CC(=O)c1c(N2CCOCC2)nc(=S)n(Cc2ccccc2)c1C`, the fluorescence intensity is reported as 2990. `Cc1ccc(NC(=O)c2ccco2)cc1` gave a fluorescence intensity of 3370. Work on `Cc1nn(-c2ccccc2)c2[nH]c(C(F)(F)F)cc(=O)c12` yielded a fluorescence intensity of 4600. With `O=C1OCCOC2CCCc3oc(-c4ccccc4)c1c32` (stereo not drawn) the fluorescence intensity was 5740. Work on `CCCCNC(=O)OC1CC2CC1[C@H]1CCCCN1C2=O` (stereo partly drawn) yielded a fluorescence intensity of 5740. `CCCCn1c(N)c(N(CC)C(=O)/C=C/c2ccco2)c(=O)[nH]c1=O` gave a fluorescence intensity of 3280. `O=C(COC(=O)c1n[nH]c2ccccc12)Nc1ccccc1Br` showed a fluorescence intensity of 3780. `CC1Cc2ccccc2N1C(=O)CSc1nnc(C2CC2)n1C` (stereo not drawn) showed a fluorescence intensity of 4920. Work on `Nc1ncnc2c1ncn2[C@@H]1O[C@H](CNC(=O)[C@H](N)Cc2cccnc2)[C@@H](O)[C@H]1O` yielded a fluorescence intensity of 6300. In the case of `COc1ccc2c(c1)CCc1c(C(=O)N3CCc4ccccc4C3)noc1-2`, the fluorescence intensity is reported as 21600 (active). For `Cc1ccccc1N1CCN(CC(=O)NCc2ccc(Cl)cc2)CC1`, the fluorescence intensity was 4200. For `CC(=O)Nc1ccccc1C(=O)C(=O)Nc1ccc(F)cc1`, the fluorescence intensity was 19600 (active). Compound `Cc1ccc(NC(=O)NC(=O)c2ccccc2)cc1F` has a fluorescence intensity of 4110. In the case of `O=C(Nc1ccc(N2CCN(C(=O)C3CC3)CC2)cc1)c1cccs1`, the fluorescence intensity is reported as 2520. Work on `CC(=O)Nc1c(-c2ccc(C)cc2)nc2ccc(Cl)cn12` yielded a fluorescence intensity of 2860. `O=C1CC2(CC(c3ccc(Cl)cc3)=NO2)C(=O)N1c1ccccc1` (stereo not drawn) gave a fluorescence intensity of 5420. In the case of `O/N=C(\C[n+]1ccccc1)c1ccc(Br)cc1`, the fluorescence intensity is reported as 3050. With `COc1cccc(-c2cc3nc(NCc4ccccc4OC)n(C)c(=O)c3s2)c1` the fluorescence intensity was 2860. `O=C1c2ccccc2C(O)N1Cc1ccccc1` (stereo not drawn) gave a fluorescence intensity of 11200. For `COc1cccc(N(CC(=O)NC2CCCC2)C(=O)CCCC(=O)Nc2ccccn2)c1`, the fluorescence intensity was 6270. For `Cc1ccc2c(c1)nnc1nnc(SCC(=O)O)n12`, the fluorescence intensity was 6320. With `CCCCOC(=O)c1ccc(N2C(=O)CC(N3CCN(C/C=C/c4ccccc4)CC3)C2=O)cc1` (stereo not drawn) the fluorescence intensity was 22500 (active). For `COc1ccc(C(=O)N2CCCN(C)CC2)c(OC)c1`, the fluorescence intensity was 4060. Work on `CCCNC(=O)C1(C)CCN(Cc2ccc(Cl)c(Cl)c2)C1` (stereo not drawn) yielded a fluorescence intensity of 4070. For `COc1ccc(-c2cc(NC=O)c3ncc(-c4cc(OC)c(OC)c(OC)c4)n3c2)c(OC)c1`, the fluorescence intensity was 3920. Compound `Cc1ccc2c(c1)N(CC(=O)NCCc1ccc(Cl)cc1)C(=O)c1cccnc1O2` has a fluorescence intensity of 5070. In the case of `CCCCSc1[nH]c(=O)c(C(=O)OCC)cc1C#N`, the fluorescence intensity is reported as 23400 (active). With `CC(=O)Nc1ccc(C(=O)CSc2nnc(Cc3ccccc3)o2)cc1` the fluorescence intensity was 16300 (active). In the case of `O=c1c2ccccc2nc(-c2ccc(Cl)cc2Cl)n1-c1ccncc1`, the fluorescence intensity is reported as 18700 (active). Compound `COC(=O)CCCCC1=CCC2C(=O)C=C(O)C2C1` (stereo not drawn) has a fluorescence intensity of 6010. Compound `CCc1nc2ccc(C(=O)N(C)CCN(C)C)cn2c1N(CC)CCOC` has a fluorescence intensity of 3650. With `COC(=O)c1sc(=S)n(-c2ccccc2)c1N` the fluorescence intensity was 20900 (active). Compound `CCCCc1ccc(S(=O)(=O)NC(=O)C2(C)CCN2C(=O)c2ccccc2)cc1` (stereo not drawn) has a fluorescence intensity of 3420. For `Cc1occc1C(=O)Nc1nnc(C2CCCCC2)s1`, the fluorescence intensity was 22300 (active). For `CCS(=O)(=O)C1=NSC2=NC(=O)/C(=C\c3ccc(OS(=O)(=O)c4ccccc4)cc3)C(=N)N21`, the fluorescence intensity was 4230. With `CCCCCn1nnnc1-c1nc2cc3ccccc3cc2[nH]c1=O` the fluorescence intensity was 5190. In the case of `COc1ccccc1Oc1ccc(S(=O)(=O)Nc2cccnc2)cc1`, the fluorescence intensity is reported as 21600 (active). Compound `CN(C)c1ccnc(Oc2ccc(F)cc2)c1C#N` has a fluorescence intensity of 8110. `CC1(C(=O)NS(=O)(=O)c2cccc(OC(F)F)c2)CCN1C(=O)COc1ccc(Cl)cc1` (stereo not drawn) showed a fluorescence intensity of 2870. For `Cc1ccc(-c2csc3nnc(SCC(=O)NCc4ccco4)n23)cc1`, the fluorescence intensity was 16800 (active). Work on `COc1ccc(C2CC(c3ccccc3)=NN2C(=O)COC(=O)COc2ccccc2)cc1` (stereo not drawn) yielded a fluorescence intensity of 4620. With `CCC(=O)N(Cc1ccccc1)c1ccccn1` the fluorescence intensity was 20800 (active). For `O=C(Nc1ccc(OCCO)cc1)c1csc([C@H]2C[C@H](O)[C@@H](CO)O2)n1`, the fluorescence intensity was 4100. `O=C(COC(=O)c1ccc(Cl)nc1)NCc1cccs1` showed a fluorescence intensity of 4330. In the case of `COc1ccc(CCNC(=O)c2ccc3c(c2)NC(=O)C(N2CCOCC2)S3)cc1OC` (stereo not drawn), the fluorescence intensity is reported as 3710. `CCOC(=O)c1nnn(-c2nc(OC)nc(N(C)C)n2)c1-c1ccccc1` gave a fluorescence intensity of 4860. With `CCC(C)(C)c1ccc(Oc2ccc(NC(=O)COC(=O)C3=COCCO3)cc2)cc1` the fluorescence intensity was 21300 (active). For `CC1Cc2[nH][nH]c(=O)c2C(C2CCCC2)O1` (stereo not drawn), the fluorescence intensity was 6280. Compound `CCOC(=O)c1cc2c(ccn2C)n1CC(=O)N1CCC(C)CC1` has a fluorescence intensity of 4040. In the case of `COc1ccccc1CNc1nc(Nc2ccccc2Cl)c2sccc2n1`, the fluorescence intensity is reported as 3450. In the case of `CN1OC[C@@H]2CN(S(=O)(=O)c3cccc(C(F)(F)F)c3)[C@H](c3ccc(-c4cc5ccccc5o4)cc3)C[C@@H]21`, the fluorescence intensity is reported as 3760. `COc1ccc(CNC(=O)C2CCCC2)cc1` showed a fluorescence intensity of 5540. With `COc1ccc(NC(=S)N2N=CCC2c2ccccc2)cc1` (stereo not drawn) the fluorescence intensity was 22400 (active). With `Cc1ccc2c(c1)N(CC(=O)N1CCCc3ccccc31)C(=O)C(C)O2` (stereo not drawn) the fluorescence intensity was 22200 (active). `CC(C)Nc1nc(NCCOc2ccccc2Cl)c2sccc2n1` showed a fluorescence intensity of 4090. In the case of `CC[C@@H]1CC2=C(C(=O)OC(C)(C)O2)[C@@H](CC)O1`, the fluorescence intensity is reported as 5670. In the case of `COC(=O)[C@]12CCCCC=C1N(CCC1=CCCCC1)C(=O)[C@H](CC(=O)NCC1CCCCC1)C2`, the fluorescence intensity is reported as 4280. Compound `O=C(CSc1nnc(-c2cccnc2)n1CCc1ccccc1)NCc1ccccc1` has a fluorescence intensity of 2870. Compound `O=C(NCc1ccccc1Cl)C1CCN(S(=O)(=O)N2CCOCC2)CC1` has a fluorescence intensity of 5690. For `CCn1c2ccccc2c2cc(NC(=O)C/C(C)=N/NC(=O)c3ccccc3N)ccc21`, the fluorescence intensity was 23100 (active). For `Cc1cc(NC(=O)Nc2ccc(Cl)cc2)n(-c2ccccc2)n1`, the fluorescence intensity was 5820. With `CCOc1ccc(NC(=O)c2ccccc2NS(C)(=O)=O)cc1` the fluorescence intensity was 9540. For `O=C(NCc1ccco1)c1cc2sccc2n1Cc1ccc(F)cc1`, the fluorescence intensity was 20800 (active). `CCOC(=O)c1cc(C)nc(S(C)(=O)=O)c1C#N` gave a fluorescence intensity of 6150. For `Cc1cccc(-c2cnc(C(O)c3cc(C)cc(C)c3)[nH]2)c1` (stereo not drawn), the fluorescence intensity was 3860. In the case of `CCc1ccc2c(c1)NC(=O)C2(C)Cc1ccc(OC(F)(F)F)cc1` (stereo not drawn), the fluorescence intensity is reported as 2900. `CCCCCCN1CCN(C2CN(Cc3cn(CCCCCC)nn3)S(=O)(=O)C2)CC1` (stereo not drawn) gave a fluorescence intensity of 5850.
